# Data from ChEMBL document CHEMBL2218924, “A broad activity screen in support of a chemogenomic map for kinase signalling research and drug discovery” (Biochem J, 2013).
# Columns and labels:
# [1] = biological target: Serine/threonine-protein kinase PAK 4 (Homo sapiens) (UniProt O96013); conditions: at 1 µM
# [2] = biological target: Serine/threonine-protein kinase PAK 4 (Homo sapiens) (UniProt O96013); conditions: at 10 µM
# [3] = biological target: Serine/threonine-protein kinase PAK 5 (Homo sapiens) (UniProt Q9P286); conditions: at 1 µM
# Sequence of Serine/threonine-protein kinase PAK 5 (Homo sapiens) (Q9P286 whole entry, looked up): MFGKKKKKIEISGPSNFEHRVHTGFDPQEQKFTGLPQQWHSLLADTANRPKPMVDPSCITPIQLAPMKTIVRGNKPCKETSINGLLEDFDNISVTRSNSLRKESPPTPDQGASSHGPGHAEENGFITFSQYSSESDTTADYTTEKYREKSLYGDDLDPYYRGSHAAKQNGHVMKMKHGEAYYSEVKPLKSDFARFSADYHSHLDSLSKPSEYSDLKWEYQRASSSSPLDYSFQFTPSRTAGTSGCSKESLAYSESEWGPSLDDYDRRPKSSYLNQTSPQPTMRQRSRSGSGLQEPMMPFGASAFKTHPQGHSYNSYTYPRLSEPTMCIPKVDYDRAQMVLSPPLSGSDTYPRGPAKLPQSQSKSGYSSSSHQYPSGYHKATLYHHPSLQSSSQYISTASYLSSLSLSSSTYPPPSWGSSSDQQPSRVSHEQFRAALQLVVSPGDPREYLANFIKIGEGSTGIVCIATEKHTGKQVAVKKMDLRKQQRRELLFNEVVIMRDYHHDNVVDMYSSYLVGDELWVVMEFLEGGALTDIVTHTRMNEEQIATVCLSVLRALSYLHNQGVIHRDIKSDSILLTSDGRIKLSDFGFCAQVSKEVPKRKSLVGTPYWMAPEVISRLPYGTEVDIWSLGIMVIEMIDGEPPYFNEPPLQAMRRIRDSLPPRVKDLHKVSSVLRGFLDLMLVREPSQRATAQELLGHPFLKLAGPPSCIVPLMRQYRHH
# [4] = biological target: Serine/threonine-protein kinase PAK 5 (Homo sapiens) (UniProt Q9P286); conditions: at 10 µM
# [5] = biological target: Serine/threonine-protein kinase PAK 6 (Homo sapiens) (UniProt Q9NQU5); conditions: at 1 µM
# [6] = biological target: Serine/threonine-protein kinase PAK 6 (Homo sapiens) (UniProt Q9NQU5); conditions: at 10 µM
# [7] = biological target: PAS domain-containing serine/threonine-protein kinase (Homo sapiens) (UniProt Q96RG2); conditions: at 10 µM
# [8] = biological target: Activated CDC42 kinase 1 (Homo sapiens) (UniProt Q07912); conditions: at 1 µM
# Sequence of Activated CDC42 kinase 1 (Homo sapiens) (Q07912 whole entry, looked up): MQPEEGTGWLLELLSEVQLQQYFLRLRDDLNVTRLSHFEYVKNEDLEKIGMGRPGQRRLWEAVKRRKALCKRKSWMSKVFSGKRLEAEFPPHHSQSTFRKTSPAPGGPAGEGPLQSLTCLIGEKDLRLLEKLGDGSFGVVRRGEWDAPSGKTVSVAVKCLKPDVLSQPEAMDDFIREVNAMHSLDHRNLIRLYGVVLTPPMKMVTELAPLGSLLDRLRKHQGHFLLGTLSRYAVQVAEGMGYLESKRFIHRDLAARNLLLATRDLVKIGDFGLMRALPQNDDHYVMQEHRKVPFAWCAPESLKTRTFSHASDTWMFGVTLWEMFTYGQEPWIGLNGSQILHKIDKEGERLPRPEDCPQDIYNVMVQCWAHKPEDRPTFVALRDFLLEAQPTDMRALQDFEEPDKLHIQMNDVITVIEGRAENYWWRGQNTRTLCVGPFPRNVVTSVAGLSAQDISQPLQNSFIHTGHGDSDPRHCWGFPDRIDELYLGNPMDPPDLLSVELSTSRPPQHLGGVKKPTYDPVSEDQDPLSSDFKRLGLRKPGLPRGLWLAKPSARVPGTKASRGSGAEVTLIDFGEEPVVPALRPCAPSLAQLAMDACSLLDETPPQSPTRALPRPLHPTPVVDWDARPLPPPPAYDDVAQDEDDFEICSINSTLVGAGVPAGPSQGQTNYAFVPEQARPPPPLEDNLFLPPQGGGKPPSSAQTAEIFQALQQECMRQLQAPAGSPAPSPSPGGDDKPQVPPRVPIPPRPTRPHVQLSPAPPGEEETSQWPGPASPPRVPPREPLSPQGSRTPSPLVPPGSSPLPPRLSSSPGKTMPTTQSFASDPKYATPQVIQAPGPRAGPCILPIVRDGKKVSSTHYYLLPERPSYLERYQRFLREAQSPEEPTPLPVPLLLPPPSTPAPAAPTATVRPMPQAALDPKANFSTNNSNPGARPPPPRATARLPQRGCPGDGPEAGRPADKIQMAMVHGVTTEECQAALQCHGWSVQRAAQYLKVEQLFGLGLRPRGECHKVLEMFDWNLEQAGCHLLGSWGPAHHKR
# [9] = biological target: Activated CDC42 kinase 1 (Homo sapiens) (UniProt Q07912); conditions: at 10 µM
# [10] = biological target: ALK tyrosine kinase receptor (Homo sapiens) (UniProt Q9UM73); conditions: at 1 µM
# Sequence of ALK tyrosine kinase receptor (Homo sapiens) (Q9UM73 19-1620 limits assumed): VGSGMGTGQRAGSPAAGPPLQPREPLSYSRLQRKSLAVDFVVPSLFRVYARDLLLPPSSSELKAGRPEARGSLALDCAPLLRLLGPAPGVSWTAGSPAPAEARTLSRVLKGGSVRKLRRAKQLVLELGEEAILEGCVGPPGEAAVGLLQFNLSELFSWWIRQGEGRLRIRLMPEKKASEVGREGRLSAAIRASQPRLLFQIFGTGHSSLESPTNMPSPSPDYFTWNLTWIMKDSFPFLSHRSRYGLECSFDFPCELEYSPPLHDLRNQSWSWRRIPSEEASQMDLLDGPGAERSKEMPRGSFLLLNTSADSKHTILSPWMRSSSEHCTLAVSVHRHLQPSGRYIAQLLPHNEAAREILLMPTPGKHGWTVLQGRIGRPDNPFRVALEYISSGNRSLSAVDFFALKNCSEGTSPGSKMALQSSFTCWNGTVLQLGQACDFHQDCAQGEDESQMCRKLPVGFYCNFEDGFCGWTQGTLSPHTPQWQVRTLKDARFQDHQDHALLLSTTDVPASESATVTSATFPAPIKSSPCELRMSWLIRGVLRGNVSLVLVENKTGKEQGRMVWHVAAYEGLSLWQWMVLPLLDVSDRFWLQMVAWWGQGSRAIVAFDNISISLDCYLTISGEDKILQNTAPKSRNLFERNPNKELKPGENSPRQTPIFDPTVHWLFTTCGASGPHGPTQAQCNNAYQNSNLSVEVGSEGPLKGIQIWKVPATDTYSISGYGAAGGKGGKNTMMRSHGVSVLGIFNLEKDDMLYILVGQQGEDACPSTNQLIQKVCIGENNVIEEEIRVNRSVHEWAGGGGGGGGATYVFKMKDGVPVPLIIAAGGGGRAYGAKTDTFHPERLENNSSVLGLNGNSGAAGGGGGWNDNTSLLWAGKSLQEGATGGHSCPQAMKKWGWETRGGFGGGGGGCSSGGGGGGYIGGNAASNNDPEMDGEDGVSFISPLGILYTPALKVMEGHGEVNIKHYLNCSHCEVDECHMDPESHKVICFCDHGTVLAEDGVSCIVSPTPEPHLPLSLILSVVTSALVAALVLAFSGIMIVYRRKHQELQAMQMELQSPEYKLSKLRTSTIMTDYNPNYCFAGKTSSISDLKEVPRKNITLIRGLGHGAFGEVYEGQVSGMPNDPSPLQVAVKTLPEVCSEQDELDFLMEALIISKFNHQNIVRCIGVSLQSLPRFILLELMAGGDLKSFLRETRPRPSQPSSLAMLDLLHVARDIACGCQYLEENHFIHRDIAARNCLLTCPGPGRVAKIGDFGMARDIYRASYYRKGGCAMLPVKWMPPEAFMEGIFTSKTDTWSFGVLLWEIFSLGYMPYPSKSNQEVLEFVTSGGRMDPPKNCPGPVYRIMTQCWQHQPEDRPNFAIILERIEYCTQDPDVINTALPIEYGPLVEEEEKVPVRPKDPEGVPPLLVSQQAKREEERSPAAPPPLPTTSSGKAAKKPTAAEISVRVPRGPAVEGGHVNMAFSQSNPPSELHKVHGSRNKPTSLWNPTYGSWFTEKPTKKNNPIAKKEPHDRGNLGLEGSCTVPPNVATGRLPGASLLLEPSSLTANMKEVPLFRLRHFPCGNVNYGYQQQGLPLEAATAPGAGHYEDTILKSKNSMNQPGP
# [11] = biological target: ALK tyrosine kinase receptor (Homo sapiens) (UniProt Q9UM73); conditions: at 10 µM
# [12] = biological target: T1, AMP-activated protein kinase (AMPK) alpha-1/beta-1/gamma-1 (Homo sapiens) (UniProt P54619+Q9Y478+Q13131); conditions: at 1 µM
# T1 sequence (P54619 whole entry): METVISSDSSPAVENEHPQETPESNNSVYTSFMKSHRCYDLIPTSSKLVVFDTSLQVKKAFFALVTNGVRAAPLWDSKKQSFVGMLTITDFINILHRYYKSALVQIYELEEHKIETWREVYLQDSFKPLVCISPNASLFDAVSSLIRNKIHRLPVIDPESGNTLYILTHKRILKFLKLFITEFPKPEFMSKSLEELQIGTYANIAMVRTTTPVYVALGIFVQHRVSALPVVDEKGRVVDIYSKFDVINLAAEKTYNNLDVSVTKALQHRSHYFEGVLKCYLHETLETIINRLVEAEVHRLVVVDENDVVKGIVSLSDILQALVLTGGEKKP
# T1 sequence (Q13131 whole entry partner): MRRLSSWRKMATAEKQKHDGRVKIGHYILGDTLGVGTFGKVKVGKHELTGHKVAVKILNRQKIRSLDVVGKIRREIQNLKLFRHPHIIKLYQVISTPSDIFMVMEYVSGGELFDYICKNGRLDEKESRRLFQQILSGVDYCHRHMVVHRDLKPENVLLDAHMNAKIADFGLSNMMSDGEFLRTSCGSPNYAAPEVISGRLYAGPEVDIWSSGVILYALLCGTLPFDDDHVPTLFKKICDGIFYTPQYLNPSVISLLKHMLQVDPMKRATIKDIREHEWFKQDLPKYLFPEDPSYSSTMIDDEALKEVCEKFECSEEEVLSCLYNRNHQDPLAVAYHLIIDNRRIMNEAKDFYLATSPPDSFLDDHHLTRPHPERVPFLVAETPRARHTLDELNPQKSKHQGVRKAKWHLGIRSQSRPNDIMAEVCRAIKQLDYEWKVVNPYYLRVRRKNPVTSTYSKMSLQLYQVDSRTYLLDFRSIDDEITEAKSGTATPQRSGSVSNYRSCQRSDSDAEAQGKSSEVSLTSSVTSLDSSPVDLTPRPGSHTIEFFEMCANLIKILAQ
# T1 sequence (Q9Y478 2-270 partner limits assumed): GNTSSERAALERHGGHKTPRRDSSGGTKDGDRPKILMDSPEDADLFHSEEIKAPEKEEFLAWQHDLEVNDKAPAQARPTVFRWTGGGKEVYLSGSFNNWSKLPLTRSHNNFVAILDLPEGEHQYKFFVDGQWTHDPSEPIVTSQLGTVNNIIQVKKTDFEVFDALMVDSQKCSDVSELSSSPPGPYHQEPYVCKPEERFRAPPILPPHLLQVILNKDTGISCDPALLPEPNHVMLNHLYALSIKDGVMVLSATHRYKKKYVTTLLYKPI
# [13] = biological target: T1, AMP-activated protein kinase (AMPK) alpha-1/beta-1/gamma-1 (Homo sapiens); conditions: at 10 µM
# [14] = biological target: T2, AMP-activated protein kinase, AMPK (Homo sapiens) (UniProt P54646+O43741+P54619+Q9UGJ0+Q9Y478+Q13131+Q9UGI9); conditions: at 10 µM
# [15] = biological target: T3, NUAK family SNF1-like kinase 1 (Homo sapiens) (UniProt O60285); conditions: at 1 µM
# T3 sequence (whole entry): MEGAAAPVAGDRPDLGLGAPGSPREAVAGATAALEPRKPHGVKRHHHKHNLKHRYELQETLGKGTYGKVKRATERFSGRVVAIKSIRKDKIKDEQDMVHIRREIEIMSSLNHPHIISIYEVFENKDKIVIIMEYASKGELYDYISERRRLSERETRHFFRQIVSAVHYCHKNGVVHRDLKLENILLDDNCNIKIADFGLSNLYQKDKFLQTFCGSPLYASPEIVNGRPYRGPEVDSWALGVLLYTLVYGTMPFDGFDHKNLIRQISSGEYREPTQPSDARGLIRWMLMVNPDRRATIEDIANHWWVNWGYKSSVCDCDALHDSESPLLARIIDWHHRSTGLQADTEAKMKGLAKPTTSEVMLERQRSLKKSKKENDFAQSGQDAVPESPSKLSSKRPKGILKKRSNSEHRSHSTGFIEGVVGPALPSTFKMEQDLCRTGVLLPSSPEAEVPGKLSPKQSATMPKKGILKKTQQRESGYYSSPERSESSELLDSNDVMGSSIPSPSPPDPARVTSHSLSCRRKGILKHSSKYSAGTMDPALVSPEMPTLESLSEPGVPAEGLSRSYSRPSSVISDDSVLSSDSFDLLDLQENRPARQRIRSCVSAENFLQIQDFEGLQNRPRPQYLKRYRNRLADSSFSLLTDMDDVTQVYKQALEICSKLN
# [16] = biological target: T3, NUAK family SNF1-like kinase 1 (Homo sapiens); conditions: at 10 µM
# [17] = biological target: T4, Mitogen-activated protein kinase kinase kinase 5 (Homo sapiens) (UniProt Q99683); conditions: at 1 µM
# T4 sequence (whole entry): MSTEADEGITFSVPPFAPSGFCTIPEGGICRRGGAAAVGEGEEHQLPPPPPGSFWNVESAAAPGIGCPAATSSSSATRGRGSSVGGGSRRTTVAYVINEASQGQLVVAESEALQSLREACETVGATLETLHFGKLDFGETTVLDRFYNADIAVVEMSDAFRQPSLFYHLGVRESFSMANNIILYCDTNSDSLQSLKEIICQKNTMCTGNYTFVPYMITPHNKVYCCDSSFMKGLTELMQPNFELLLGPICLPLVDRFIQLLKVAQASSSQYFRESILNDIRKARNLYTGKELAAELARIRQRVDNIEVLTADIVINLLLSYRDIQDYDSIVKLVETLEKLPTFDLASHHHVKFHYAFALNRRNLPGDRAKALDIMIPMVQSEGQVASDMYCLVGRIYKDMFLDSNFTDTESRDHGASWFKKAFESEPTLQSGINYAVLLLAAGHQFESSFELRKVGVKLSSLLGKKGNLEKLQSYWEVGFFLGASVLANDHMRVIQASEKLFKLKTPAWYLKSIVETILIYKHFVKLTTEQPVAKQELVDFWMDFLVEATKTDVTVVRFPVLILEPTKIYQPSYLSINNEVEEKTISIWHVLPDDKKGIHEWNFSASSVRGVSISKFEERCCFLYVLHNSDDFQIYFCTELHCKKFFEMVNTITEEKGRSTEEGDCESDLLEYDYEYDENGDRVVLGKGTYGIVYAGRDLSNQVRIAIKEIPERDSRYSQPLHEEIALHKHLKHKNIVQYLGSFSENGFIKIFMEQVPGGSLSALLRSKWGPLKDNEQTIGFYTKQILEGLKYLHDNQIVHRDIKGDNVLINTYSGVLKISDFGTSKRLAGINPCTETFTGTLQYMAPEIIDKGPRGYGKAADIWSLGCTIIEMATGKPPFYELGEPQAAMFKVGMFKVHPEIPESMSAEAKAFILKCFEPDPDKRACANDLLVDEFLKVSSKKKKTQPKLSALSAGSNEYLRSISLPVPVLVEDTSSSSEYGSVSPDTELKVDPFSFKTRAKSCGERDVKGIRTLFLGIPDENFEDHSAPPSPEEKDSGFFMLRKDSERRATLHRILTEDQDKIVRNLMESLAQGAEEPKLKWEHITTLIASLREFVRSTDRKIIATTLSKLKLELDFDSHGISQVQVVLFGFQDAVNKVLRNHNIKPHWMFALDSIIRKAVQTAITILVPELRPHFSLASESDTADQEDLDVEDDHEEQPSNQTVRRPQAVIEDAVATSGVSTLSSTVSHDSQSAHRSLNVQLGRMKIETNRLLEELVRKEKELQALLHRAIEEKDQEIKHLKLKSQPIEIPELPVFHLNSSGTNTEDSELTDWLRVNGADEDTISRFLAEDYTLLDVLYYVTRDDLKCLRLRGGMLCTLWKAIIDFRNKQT
# [18] = biological target: T5, Activin receptor type-1B (Homo sapiens) (UniProt P36896); conditions: at 1 µM
# T5 sequence (whole entry): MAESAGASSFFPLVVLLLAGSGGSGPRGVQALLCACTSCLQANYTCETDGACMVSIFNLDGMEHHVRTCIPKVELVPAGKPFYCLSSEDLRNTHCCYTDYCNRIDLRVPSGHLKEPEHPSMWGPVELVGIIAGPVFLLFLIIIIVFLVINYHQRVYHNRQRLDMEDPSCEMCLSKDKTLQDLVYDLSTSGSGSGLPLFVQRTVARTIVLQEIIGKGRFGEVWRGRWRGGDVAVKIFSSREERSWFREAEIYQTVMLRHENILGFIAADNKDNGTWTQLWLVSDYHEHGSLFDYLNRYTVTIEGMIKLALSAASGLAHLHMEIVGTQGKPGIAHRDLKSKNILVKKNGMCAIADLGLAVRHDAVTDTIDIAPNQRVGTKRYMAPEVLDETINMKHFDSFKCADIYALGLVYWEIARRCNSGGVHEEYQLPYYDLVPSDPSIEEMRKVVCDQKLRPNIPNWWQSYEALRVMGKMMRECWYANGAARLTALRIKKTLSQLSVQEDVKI
# [19] = biological target: T5, Activin receptor type-1B (Homo sapiens); conditions: at 10 µM
# [20] = biological target: T2, AMP-activated protein kinase, AMPK (Homo sapiens); conditions: at 1 µM
Structure (SMILES),residual activity [1],residual activity [2],residual activity [3],residual activity [4],residual activity [5],residual activity [6],residual activity [7],residual activity [8],residual activity [9],residual activity [10],residual activity [11],residual activity [12],residual activity [13],residual activity [14],residual activity [15],residual activity [16],residual activity [17],residual activity [18],residual activity [19],residual activity [20]
O=c1cc(N2CCNCC2)oc2c(-c3ccccc3)cccc12,102%,85%,104%,95%,89%,82%,51%,88%,69%,69%,49%,95%,75%,71%,91%,82%,90%,–,–,–
CCCCc1c(-c2ccc(OC)cc2)[nH]c2nccnc12,60%,68%,63%,64%,92%,60%,–,24%,5%,70%,31%,82%,–,92%,15%,22%,–,81%,39%,74%
COc1cc2nccc(Oc3ccc(NC(=S)NC(=O)c4ccccc4C)cc3)c2cc1OC,88%,90%,83%,67%,95%,64%,–,24%,8%,79%,47%,88%,70%,–,81%,74%,88%,126%,96%,–
Nc1ncnc2c1c(-c1ccc(Oc3ccccc3)cc1)cn2C1CCCC1,89%,64%,76%,44%,91%,63%,43%,4%,1%,76%,27%,99%,61%,63%,83%,67%,90%,125%,–,94%
CC(C)(C)n1nc(Cc2cccc3ccccc23)c2c(N)ncnc21,88%,61%,88%,77%,98%,79%,71%,6%,2%,89%,49%,103%,72%,74%,105%,92%,111%,129%,60%,89%
O=C1Nc2ccc(Cl)cc2/C1=C/c1cc(Cl)c(O)c(Cl)c1,91%,68%,73%,62%,–,–,29%,48%,7%,68%,19%,79%,40%,40%,69%,50%,93%,–,–,77%
